Measured potencies and affinities stand elsewhere. Activity calls are given as the source filed them.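 How the source made its calls: active means CTGF level falls with dose and the fitted half-maximal dose is at most twice the top valid dose; inconclusive means flat fit with 30 to 70% drop, or a poor fit; inactive means the rest.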
Assay: YAP1 pathway inhibition via CTGF transcript levels, dose response, cell-based, DLD1 colon cancer, RT-qPCR, cherry-pick (AID 1053122)
Details: DLD1 CTGF mRNA (YAP1 pathway), 24 h; series mostly up to 26 µM; CTGF expression fold change (lower = inhibition): at the top concentration

Compound | CTGF expression fold change (lower = inhibition)
COc1ccccc1S(=O)(=O)N1CC[C@@H]2[C@H]1c1cc(-c3cccc(C#N)c3)ccc1N(C)[C@H]2CO | 0.465 unspecified [at 23.5 µM] (inactive)
CCNC(=O)c1cc2c(c(-c3cccc(-c4ccccc4F)c3)n1)[C@@H](CCO)N(C(=O)CC1CC1)C2 | 0.698 unspecified (inactive)
Cc1ccc(S(=O)(=O)N2CC[C@@H]3[C@H]2c2cc(-c4cccc(C(=O)N(C)C)c4)ccc2N[C@@H]3CO)cc1 | 0.672 unspecified [at 23.5 µM] (inactive)
C[C@@H]1CN([C@@H](C)CO)C(=O)c2ccccc2-c2ccccc2CO[C@H]1CN(C)C(=O)Nc1cccc(C(F)(F)F)c1 | 0.611 unspecified (inactive)
O=C(CC1CC1)N1CC(=O)N2[C@@H](CO)[C@H](c3ccc(/C=C/c4ccccc4)cc3)[C@@H]2C1 | 0.997 unspecified (inactive)
O=C(Nc1ccc(C(F)(F)F)cc1)Nc1ccc2c(c1)[C@H]1C[C@H](CC(=O)N3CCc4ccccc4C3)O[C@@H](CO)[C@H]1O2 | 0.502 unspecified (inactive)
COc1cccc(-c2ccc([C@@H]3[C@@H](C#N)N(C(=O)Cc4ccncc4)[C@@H]3CO)cc2)c1 | 1.22 unspecified (inactive)
C[C@@H]1CN([C@H](C)CO)C(=O)c2ccccc2-c2ccccc2CO[C@@H]1CN(C)Cc1ccccc1C(F)(F)F | 0.554 unspecified (inactive)
C[C@H]1CN([C@@H](C)CO)C(=O)c2cccc(NC(=O)c3ccc(-c4nccs4)cc3)c2O[C@@H]1CN(C)C(=O)Nc1ccc(C(F)(F)F)cc1 | 0.515 unspecified (inactive)
Cc1cccc(-c2ccc([C@@H]3[C@@H](CO)N4CCCCN(S(=O)(=O)c5ccccc5F)C[C@@H]34)cc2)c1 | 0.684 unspecified (inactive)
CC(C)NC(=O)N[C@@H]1CC[C@H](CC(=O)NCCCN(C)C)O[C@@H]1CO | 1.05 unspecified (inactive)
Cc1ccc(S(=O)(=O)Nc2ccc3c(c2)CC(=O)N([C@H](C)CO)C[C@@H](C)[C@@H](CN(C)S(=O)(=O)c2ccccc2)O3)cc1 | 0.942 unspecified (inactive)
CCCC#Cc1ccc([C@@H]2[C@@H](C#N)N(C(=O)CN3CCOCC3)[C@H]2CO)cc1 | 1.05 unspecified [at 23.5 µM] (inactive)
C[C@@H]1CN([C@H](C)CO)C(=O)c2cccc(NC(=O)c3nc4ccccc4s3)c2O[C@H]1CN(C)C(=O)Nc1ccc2c(c1)OCO2 | 0.622 unspecified [at 23.5 µM] (inactive)
C[C@@H]1CN([C@@H](C)CO)C(=O)Cc2cc(NC(=O)C3CCCCC3)ccc2O[C@@H]1CN(C)Cc1ccc(Cl)c(Cl)c1 | 0.922 unspecified [at 23.5 µM] (inactive)
COc1ccc(NC(=O)N(C)C[C@H]2Oc3c(NC(=O)CCCCCC(=O)Nc4ccccc4N)cccc3C(=O)N([C@H](C)CO)C[C@@H]2C)cc1 | 0.828 unspecified [at 23.5 µM] (inactive)
CC(C)(C)[S@](=O)N1Cc2cc(C(=O)NCCc3ccncc3)nc(-c3cccc(-c4cccc(C#N)c4)c3)c2[C@@H]1CCO | 0.654 unspecified (inactive)
N#Cc1cccc(-c2ccc3c(c2)[C@@H]2[C@@H](CCN2S(=O)(=O)c2ccc(F)cc2)[C@H](CO)N3)c1 | 0.556 unspecified (inactive)
Cc1ccc(S(=O)(=O)N2CC[C@H]3[C@H](CO)Nc4ccc(-c5cccc(C(=O)N(C)C)c5)cc4[C@H]32)cc1 | 0.486 unspecified (inactive)

Compound | CTGF expression fold change (lower = inhibition)
C[C@@H]1CN([C@@H](C)CO)C(=O)c2ccccc2-c2ccccc2CO[C@H]1CN(C)C(=O)Nc1ccc(-c2ccccc2)cc1 | 0.477 unspecified (inactive)
C/C=C/c1cccc(-c2nc(C(=O)Nc3nccs3)cc3c2[C@@H](CCO)N(C(=O)NC(C)C)C3)c1 | 0.85 unspecified (inactive)
CN1C(=O)c2cc(NS(=O)(=O)c3ccccc3F)ccc2OC[C@@H]2O[C@@H](CC(=O)NC3Cc4ccccc4C3)CC[C@@H]21 | 1.2 unspecified (inactive)
COCC(=O)N1CC(=O)N2[C@H](CO)[C@@H](c3ccc(C#CC4CC4)cc3)[C@H]2C1 | 0.97 unspecified (inactive)
O=C(Nc1ccc2c(c1)[C@H]1C[C@@H](CC(=O)N3CCc4ccccc4C3)O[C@@H](CO)[C@H]1O2)c1ccc2c(c1)OCO2 | 0.505 unspecified (inactive)
CC(C)(C)[S@@](=O)N1Cc2cc(C(=O)NCCc3ccncc3)nc(-c3cccc(-c4cccc(C#N)c4)c3)c2[C@H]1CCO | 0.415 unspecified (inactive)
C[C@H](O)C#Cc1ccc([C@H]2[C@@H](CO)N3CCCCN(C(=O)c4ccc5c(c4)OCO5)C[C@@H]23)cc1 | 0.846 unspecified [at 23.5 µM] (inactive)
C[C@@H]1CN([C@H](C)CO)C(=O)c2ccccc2-c2ccccc2CO[C@@H]1CN(C)Cc1ccc2c(c1)OCCN2C | 0.751 unspecified (inactive)
C[C@@H]1CN([C@@H](C)CO)C(=O)c2ccccc2-c2ccccc2CO[C@@H]1CN(C)S(=O)(=O)c1cn(C)cn1 | 0.921 unspecified (inactive)
O=C([C@H]1[C@H](CO)[C@H]2Cn3c(ccc(-c4ccc(F)cc4)c3=O)[C@H]2N1Cc1cocn1)N1CCCCC1 | 1.02 unspecified (inactive)
C[C@@H]1CN([C@H](C)CO)S(=O)(=O)c2ccc(C#Cc3ccccc3F)cc2O[C@@H]1CN(C)C(=O)Cc1cccnc1 | 0.777 unspecified (inactive)
CC(=O)N1CCCCN2[C@@H](CO)[C@H](c3ccc(-c4ccccc4)cc3)[C@@H]2C1 | 0.486 unspecified (inactive)
COc1ccc2c3c([nH]c2c1)[C@H](CO)NCC31CCN(C(=O)Cc2cccnc2)CC1 | 1.08 unspecified (inactive)
O=C(Nc1ccccc1)[C@@H]1[C@@H](CO)[C@@H]2Cn3c(cccc3=O)[C@H]1N2C(=O)c1ccc(F)cc1 | 1.04 unspecified (inactive)
COc1ccc2c3c(n(C)c2c1)[C@H](CO)N(S(C)(=O)=O)CC31CCN(C(=O)Nc2cccc(F)c2)CC1 | 0.819 unspecified (inactive)
CC(C)(C)[S@@](=O)N1Cc2cc(C(=O)NCC(F)(F)F)nc(-c3cccc(-c4cccc(F)c4)c3)c2[C@H]1CCO | 0.913 unspecified (inactive)
CN1CCN(C(=O)C[C@@H]2CC[C@H]3[C@@H](COc4ccc(NC(=O)C5CCOCC5)cc4C(=O)N3C)O2)CC1 | 0.869 unspecified (inactive)
C[C@@H]1CN([C@@H](C)CO)C(=O)c2cccc(NC(=O)c3nc4ccccc4s3)c2O[C@H]1CN(C)C(=O)Nc1ccc2c(c1)OCO2 | 0.667 unspecified (inactive)
CCC(=O)N1Cc2cc(C(=O)NCc3cccc(F)c3)nc(-c3cccc(C4=CCCC4)c3)c2[C@H]1CCO | 0.82 unspecified (inactive)

Source: PubChem BioAssay AID1053122 (Broad Institute, 2014)
